# Measured values: the supplement of paper PMC11732987, “Enantioselective OTUD7B fragment discovery through chemoproteomics screening and high-throughput optimisation” (Communications Chemistry, 2025)
# A number with no mark means an inactive call.
# Experiments:
# Assay in all cases: log2 ratio of Biotin-Ahx-Ub-VS probe labelling (fragment/DMSO); higher = less target engagement (more negative = stronger competition), active = hit call of the paper (q ≤ 0.05, log2 ratio ≤ -1)
# Conditions in all cases: compound concentration: 200 uM; treatment time: 3 h
# USP19 = biological target: T1, USP19 (UniProt O94966)
# T1 sequence (whole entry): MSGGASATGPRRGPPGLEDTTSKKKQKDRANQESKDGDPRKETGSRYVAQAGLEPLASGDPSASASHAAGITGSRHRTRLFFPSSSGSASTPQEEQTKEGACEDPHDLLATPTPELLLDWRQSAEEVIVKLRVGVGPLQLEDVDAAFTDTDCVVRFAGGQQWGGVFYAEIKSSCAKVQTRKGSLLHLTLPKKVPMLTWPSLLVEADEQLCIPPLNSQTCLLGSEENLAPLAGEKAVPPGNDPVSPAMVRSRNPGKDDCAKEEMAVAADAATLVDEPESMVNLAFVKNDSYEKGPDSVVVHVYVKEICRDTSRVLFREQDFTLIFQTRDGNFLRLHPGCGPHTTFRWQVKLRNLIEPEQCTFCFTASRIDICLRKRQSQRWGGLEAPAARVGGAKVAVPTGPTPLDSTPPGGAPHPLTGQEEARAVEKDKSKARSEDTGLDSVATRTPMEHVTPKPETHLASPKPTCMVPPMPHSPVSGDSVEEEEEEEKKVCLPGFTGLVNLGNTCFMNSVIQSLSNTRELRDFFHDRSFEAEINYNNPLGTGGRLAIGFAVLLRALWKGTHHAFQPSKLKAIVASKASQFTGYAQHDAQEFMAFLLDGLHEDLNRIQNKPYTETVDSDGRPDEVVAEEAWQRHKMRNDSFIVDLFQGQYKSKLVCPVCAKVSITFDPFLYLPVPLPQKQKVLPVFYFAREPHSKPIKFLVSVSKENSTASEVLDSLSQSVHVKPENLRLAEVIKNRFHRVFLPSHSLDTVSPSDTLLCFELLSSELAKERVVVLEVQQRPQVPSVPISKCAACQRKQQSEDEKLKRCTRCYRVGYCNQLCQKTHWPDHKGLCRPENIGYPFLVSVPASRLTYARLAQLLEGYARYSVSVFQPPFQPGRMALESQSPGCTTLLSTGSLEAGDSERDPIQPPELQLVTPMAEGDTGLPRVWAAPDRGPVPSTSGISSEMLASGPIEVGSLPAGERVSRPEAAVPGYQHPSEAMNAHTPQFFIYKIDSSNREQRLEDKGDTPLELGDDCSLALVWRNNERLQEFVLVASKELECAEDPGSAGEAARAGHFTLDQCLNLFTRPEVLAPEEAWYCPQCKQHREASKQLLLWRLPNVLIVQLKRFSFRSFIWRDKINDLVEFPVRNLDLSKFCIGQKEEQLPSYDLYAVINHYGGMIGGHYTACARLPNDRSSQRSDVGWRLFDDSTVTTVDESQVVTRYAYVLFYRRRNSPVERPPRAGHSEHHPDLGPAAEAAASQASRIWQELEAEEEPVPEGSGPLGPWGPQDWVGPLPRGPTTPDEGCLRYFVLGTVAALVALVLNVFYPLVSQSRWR
# Outline: (§1)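 Labelled DUBs were enriched with NeutrAvidin, digested with LysC and trypsin, and run by diaPASEF LC-MS/MS. The labelling used Biotin-Ahx-Ub-VS at 0.5 µM final for 1 h on HEK293T lysate (495 µg per sample) previously treated in triplicate with fragment at 200 µM or vehicle for 3 h. Values are average log2 fragment/vehicle ratios by unpaired t-test on global-median-normalised Spectronaut quantities of proteins with ≥2 unique peptides.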
# USP22 = biological target: T2, USP22 (UniProt Q9UPT9)
# T2 sequence (whole entry): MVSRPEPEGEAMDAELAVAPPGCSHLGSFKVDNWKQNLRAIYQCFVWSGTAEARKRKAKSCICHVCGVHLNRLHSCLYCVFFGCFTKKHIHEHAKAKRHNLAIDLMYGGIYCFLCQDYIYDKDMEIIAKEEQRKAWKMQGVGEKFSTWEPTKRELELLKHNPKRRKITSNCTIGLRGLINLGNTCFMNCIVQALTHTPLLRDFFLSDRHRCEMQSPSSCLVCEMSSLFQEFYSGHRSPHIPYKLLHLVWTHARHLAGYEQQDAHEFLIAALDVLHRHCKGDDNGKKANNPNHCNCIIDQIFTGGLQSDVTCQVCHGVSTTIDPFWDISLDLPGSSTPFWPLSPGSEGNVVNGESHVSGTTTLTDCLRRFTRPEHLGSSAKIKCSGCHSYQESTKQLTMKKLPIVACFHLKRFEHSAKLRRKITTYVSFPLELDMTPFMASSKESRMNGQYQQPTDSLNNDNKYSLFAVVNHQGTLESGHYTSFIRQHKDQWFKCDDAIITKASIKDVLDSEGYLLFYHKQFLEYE
# Outline: as §1
# USP24 = USP24 (UniProt Q9UPU5)
# Outline: as §1
# USP25 = biological target: T3, USP25 (UniProt Q9UHP3)
# T3 sequence (whole entry): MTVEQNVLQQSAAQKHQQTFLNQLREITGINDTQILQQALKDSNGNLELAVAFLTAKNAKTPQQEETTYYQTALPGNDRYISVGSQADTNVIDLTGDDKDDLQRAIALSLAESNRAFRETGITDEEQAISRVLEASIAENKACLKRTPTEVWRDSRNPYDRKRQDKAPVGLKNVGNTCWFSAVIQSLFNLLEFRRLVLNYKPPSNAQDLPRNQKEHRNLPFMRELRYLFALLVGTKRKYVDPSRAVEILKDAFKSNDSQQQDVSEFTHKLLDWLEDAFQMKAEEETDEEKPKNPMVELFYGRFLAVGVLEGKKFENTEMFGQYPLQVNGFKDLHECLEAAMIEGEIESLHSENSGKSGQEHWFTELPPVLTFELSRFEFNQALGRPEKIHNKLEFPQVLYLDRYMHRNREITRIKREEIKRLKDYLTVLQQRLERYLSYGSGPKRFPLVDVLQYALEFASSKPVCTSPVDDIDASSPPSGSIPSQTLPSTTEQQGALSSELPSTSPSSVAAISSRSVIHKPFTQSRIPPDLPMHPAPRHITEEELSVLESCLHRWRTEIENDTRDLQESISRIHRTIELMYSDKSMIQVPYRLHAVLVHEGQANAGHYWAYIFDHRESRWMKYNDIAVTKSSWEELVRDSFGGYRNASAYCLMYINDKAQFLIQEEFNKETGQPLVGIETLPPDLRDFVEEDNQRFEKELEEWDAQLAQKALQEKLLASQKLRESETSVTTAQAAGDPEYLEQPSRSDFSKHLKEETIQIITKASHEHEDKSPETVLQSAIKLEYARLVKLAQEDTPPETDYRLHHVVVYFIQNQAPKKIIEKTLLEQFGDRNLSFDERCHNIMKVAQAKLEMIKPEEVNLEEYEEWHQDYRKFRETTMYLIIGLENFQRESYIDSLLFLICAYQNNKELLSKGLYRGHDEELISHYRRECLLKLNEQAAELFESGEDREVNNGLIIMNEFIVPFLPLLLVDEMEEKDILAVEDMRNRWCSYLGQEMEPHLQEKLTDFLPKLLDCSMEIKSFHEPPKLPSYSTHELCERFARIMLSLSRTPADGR
# Outline: as §1
# USP28 = biological target: T4, USP28 (UniProt Q96RU2)
# T4 sequence (whole entry): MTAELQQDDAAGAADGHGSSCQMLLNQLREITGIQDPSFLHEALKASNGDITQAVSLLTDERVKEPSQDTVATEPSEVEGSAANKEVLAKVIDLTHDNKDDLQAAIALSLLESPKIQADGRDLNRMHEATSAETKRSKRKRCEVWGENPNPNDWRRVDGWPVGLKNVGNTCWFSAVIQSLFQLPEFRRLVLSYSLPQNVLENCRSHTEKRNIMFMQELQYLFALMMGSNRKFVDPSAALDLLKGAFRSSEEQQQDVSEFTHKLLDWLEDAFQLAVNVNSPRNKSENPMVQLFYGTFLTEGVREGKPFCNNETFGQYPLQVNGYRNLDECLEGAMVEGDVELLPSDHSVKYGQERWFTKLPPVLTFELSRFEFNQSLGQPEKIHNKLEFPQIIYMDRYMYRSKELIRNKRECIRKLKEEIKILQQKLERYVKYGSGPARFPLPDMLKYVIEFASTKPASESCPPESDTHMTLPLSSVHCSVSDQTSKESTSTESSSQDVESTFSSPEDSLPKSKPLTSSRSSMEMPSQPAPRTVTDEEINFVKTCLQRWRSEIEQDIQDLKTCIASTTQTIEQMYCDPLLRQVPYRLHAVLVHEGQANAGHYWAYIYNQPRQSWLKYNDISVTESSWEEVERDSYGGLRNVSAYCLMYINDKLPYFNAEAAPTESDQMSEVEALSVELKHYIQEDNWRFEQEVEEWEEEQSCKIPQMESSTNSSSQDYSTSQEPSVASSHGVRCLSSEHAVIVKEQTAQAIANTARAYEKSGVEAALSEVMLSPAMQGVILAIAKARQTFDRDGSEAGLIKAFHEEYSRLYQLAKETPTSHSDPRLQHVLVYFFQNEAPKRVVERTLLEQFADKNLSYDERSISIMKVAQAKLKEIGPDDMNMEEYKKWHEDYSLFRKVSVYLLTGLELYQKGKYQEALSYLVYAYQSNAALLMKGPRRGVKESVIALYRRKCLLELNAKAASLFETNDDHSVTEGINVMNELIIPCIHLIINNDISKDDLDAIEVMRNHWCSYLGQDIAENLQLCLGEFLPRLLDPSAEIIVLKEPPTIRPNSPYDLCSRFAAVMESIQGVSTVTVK
# Outline: as §1
# USP24, sequence (Q9UPU5 whole entry): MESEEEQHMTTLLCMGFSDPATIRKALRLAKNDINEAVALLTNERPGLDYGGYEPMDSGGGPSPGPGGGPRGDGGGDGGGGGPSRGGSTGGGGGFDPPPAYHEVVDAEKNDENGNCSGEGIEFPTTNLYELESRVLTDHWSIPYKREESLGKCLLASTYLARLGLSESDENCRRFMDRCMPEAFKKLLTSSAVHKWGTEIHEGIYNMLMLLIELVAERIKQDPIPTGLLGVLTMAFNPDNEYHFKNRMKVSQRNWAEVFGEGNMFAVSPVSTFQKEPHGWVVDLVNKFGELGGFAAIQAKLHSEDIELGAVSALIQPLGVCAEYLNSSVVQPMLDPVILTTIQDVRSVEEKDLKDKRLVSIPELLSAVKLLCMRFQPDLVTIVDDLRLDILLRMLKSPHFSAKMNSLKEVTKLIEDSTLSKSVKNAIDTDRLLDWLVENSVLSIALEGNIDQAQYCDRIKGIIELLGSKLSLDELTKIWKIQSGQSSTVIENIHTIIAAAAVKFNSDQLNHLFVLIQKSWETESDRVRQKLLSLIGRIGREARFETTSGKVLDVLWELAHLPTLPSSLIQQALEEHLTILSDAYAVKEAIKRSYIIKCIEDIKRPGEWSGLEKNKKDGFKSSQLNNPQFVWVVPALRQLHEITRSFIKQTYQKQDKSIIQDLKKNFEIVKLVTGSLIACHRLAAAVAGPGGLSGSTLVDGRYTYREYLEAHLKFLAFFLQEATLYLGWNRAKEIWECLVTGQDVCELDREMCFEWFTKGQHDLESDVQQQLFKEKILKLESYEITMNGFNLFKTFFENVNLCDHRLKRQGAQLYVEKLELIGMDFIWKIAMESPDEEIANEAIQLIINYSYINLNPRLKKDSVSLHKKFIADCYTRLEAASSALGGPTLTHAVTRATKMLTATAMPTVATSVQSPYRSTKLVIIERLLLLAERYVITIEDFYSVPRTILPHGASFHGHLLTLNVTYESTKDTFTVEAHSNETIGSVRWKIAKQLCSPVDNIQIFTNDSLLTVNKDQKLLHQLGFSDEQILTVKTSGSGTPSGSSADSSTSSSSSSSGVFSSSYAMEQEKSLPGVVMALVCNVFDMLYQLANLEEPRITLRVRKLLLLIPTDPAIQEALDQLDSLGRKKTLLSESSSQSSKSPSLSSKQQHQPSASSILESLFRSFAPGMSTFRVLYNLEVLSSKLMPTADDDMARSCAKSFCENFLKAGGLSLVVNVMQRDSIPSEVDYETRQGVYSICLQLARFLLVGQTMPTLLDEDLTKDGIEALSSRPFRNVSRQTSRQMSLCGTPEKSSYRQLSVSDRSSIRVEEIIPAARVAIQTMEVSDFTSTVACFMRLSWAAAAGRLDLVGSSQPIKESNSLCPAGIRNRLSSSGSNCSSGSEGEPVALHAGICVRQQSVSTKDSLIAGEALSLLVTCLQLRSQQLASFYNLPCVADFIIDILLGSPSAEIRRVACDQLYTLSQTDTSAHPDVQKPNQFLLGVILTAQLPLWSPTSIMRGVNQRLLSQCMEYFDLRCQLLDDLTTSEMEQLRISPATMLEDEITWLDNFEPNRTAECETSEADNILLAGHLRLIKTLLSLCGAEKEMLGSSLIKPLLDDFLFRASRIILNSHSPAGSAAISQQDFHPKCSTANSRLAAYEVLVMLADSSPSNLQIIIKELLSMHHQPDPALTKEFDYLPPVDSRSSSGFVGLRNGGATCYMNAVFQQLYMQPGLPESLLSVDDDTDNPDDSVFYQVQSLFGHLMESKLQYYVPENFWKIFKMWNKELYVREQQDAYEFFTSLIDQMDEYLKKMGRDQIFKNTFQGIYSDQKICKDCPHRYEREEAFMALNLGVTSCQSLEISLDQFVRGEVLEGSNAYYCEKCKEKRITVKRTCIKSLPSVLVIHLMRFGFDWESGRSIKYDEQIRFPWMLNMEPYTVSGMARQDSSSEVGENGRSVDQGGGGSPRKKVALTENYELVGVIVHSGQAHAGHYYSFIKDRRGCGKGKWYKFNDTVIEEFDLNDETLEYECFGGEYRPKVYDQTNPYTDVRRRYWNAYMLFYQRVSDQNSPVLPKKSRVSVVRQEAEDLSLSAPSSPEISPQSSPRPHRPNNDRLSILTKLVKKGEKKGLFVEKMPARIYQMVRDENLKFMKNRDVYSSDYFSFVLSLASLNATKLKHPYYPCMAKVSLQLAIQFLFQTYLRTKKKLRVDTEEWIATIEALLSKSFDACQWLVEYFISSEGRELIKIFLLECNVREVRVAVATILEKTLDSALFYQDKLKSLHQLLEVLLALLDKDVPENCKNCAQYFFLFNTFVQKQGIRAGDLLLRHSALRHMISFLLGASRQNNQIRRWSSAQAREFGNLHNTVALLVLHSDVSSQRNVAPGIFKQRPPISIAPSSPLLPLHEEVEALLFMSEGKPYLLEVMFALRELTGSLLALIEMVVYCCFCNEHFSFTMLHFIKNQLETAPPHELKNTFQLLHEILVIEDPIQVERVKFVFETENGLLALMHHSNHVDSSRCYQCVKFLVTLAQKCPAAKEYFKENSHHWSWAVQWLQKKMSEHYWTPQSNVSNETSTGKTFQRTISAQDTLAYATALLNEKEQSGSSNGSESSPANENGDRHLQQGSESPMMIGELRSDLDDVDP
structure (smiles),measurement,setting,value
O=C(CCl)N[C@H]1CC[C@@H](CO)CC1,log2 ratio of Biotin-Ahx-Ub-VS probe labelling,USP19,-0.828
same,log2 ratio of Biotin-Ahx-Ub-VS probe labelling,USP22,-0.256
same,log2 ratio of Biotin-Ahx-Ub-VS probe labelling,USP24,-1.05 (active)
same,log2 ratio of Biotin-Ahx-Ub-VS probe labelling,USP25,-0.739
same,log2 ratio of Biotin-Ahx-Ub-VS probe labelling,USP28,-1.09 (active)
